Results filed as inconclusive are left out. The source made the active and inactive calls. Calls come from the whole dose curve; as a rule, active = well fitted inhibition curve with a large enough effect; inconclusive = small, poorly fitted or top-dose-only effect; inactive = flat fitted curve, though single readings scatter.
Tested on: AA1029
Test: qHTS profiling for inhibitors of Plasmodium falciparum proliferation (AID 504749);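 note: 0% = DMSO vehicle and full inhibition = artemisinin control; nearly all actives have a fitted effect of over 60% in size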
Conditions: P. falciparum in erythrocytes, SYBR Green DNA, 72 h; series mostly up to 28.7 µM; activity, negative = inhibition: at the top concentration
How it was run: (§1)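 Quantitative HTS: compounds pinned into medium, infected erythrocytes added (0.3% parasitemia, 2.5% hematocrit), 72 h culture at 37 C under 5% CO2. Saponin/Triton lysis with SYBR Green I, overnight RT, then fluorescence read.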

Row | SMILES | activity, negative = inhibition
1 | O=C1c2cccc(O)c2C(=O)c2c(O)cccc21 | 7.31% (inactive)
2 | COc1nccnc1NS(=O)(=O)c1ccc(N)cc1 | -0.641% (inactive)
3 | O=C1c2ccccc2S(=O)(=O)N1CCCCN1CCN(c2ncccn2)CC1 | -13.8% (inactive)
4 | OCC(O)CS (stereo not given) | 5.2% (inactive)
5 | Nc1ncnc(Nc2ccccc2)n1 | -7.24% (inactive)
6 | NC(=O)CCCCC1CCSS1 (stereo not given) | 7.33% (inactive)
7 | CC(=O)OC[C@H]1O[C@@](COC(C)=O)(O[C@H]2O[C@H](COC(C)=O)[C@@H](OC(C)=O)[C@H](OC(C)=O)[C@H]2OC(C)=O)[C@@H](OC(C)=O)[C@@H]1OC(C)=O | -10.1% (inactive)
8 | O=C(c1ccccc1)C(O)c1ccccc1 (stereo not given) | -6.09% (inactive)
9 | CC(C)=CCC/C(C)=C/CO | -2.51% (inactive)
10 | NCc1ccc(S(N)(=O)=O)cc1 | 6.05% [at 12.8 µM] (inactive)
11 | O=C1CC[C@@H](C(=O)O)N1 | 6.79% (inactive)
12 | Cc1c(NC(=O)c2cccnc2)c(=O)n(-c2ccccc2)n1C | 3.17% [at 12.8 µM] (inactive)
13 | CCCCCCCCCCC(CO)CCCCCCCC (stereo not given) | 16.6% (inactive)
14 | CCCCCCCC(=O)OCC(COC(=O)CCCCCCC)OC(=O)CCCCCCC | 7.13% (inactive)
15 | CC(=O)N[C@@H](Cc1ccc(O)cc1)C(=O)O | 7.5% (inactive)
16 | CC(=O)Oc1cccc(O)c1 | 1.86% (inactive)
17 | Cc1onc(-c2ccccc2)c1-c1ccc(S(N)(=O)=O)cc1 | 3.22% (inactive)
18 | O=C1C(c2[nH]c3ccccc3c2O)=Nc2ccccc21 | -23.5% (inactive)
19 | Cc1c(I)c(=O)n(-c2ccccc2)n1C | 6.24% (inactive)
20 | CN(C(=O)c1c(O)c2ccccc2n(C)c1=O)c1ccccc1 | 1.47% (inactive)
21 | C[C@H]1COc2c(C3(N)CC3)c(F)cc3c(=O)c(C(=O)O)cn1c23 | -1.47% (inactive)
22 | CC(=O)SC[C@@H](Cc1ccccc1)C(=O)NCC(=O)OCc1ccccc1 | 2.18% [at 12.8 µM] (inactive)
23 | Cc1[nH]c(C)c(Cl)c(=O)c1Cl | -7.49% (inactive)
24 | O=C(O)CCCCC1CCSS1 (stereo not given) | 12.6% (inactive)
25 | CN(C/C=C/C#CC(C)(C)C)Cc1cccc2ccccc12 | -18.8% (inactive)

Tested on: AS120
Test: as above
Conditions: P. falciparum in erythrocytes, SYBR Green DNA, 72 h; series mostly up to 28.7 µM; activity, negative = inhibition: at the top concentration
How it was run: as §1

Row | SMILES | activity, negative = inhibition
26 | O=C1c2cccc(O)c2C(=O)c2c(O)cccc21 | 6.76% (inactive)
27 | COc1nccnc1NS(=O)(=O)c1ccc(N)cc1 | 1.64% (inactive)
28 | O=C1c2ccccc2S(=O)(=O)N1CCCCN1CCN(c2ncccn2)CC1 | -11.4% (inactive)
29 | OCC(O)CS (stereo not given) | 3.17% (inactive)
30 | Nc1ncnc(Nc2ccccc2)n1 | 0.268% (inactive)
31 | O=C(c1ccccc1)C(O)c1ccccc1 (stereo not given) | -9.02% (inactive)
32 | CC(C)=CCC/C(C)=C/CO | -11.5% (inactive)
33 | CCOC(=O)[C@H](CCc1ccccc1)N[C@@H](C)C(=O)N1CCC[C@H]1C(=O)O | 6.16% (inactive)
34 | NCc1ccc(S(N)(=O)=O)cc1 | 6.67% [at 12.8 µM] (inactive)
35 | O=C1CC[C@@H](C(=O)O)N1 | 1.97% (inactive)
36 | Cc1c(NC(=O)c2cccnc2)c(=O)n(-c2ccccc2)n1C | 2.17% [at 12.8 µM] (inactive)
37 | CCCCCCCCCCC(CO)CCCCCCCC (stereo not given) | 4.16% (inactive)
38 | O=C1c2ccccc2C(=O)C1c1ccc(Br)cc1 | -26.9% (inactive)
39 | CCCCCCCC(=O)OCC(COC(=O)CCCCCCC)OC(=O)CCCCCCC | 5.11% (inactive)
40 | CC(=O)N[C@@H](Cc1ccc(O)cc1)C(=O)O | 5% (inactive)
41 | CC(=O)Oc1cccc(O)c1 | 12.2% (inactive)
42 | Cc1onc(-c2ccccc2)c1-c1ccc(S(N)(=O)=O)cc1 | 1.99% (inactive)
43 | Cc1c(I)c(=O)n(-c2ccccc2)n1C | 6.12% (inactive)
44 | CN(C(=O)c1c(O)c2ccccc2n(C)c1=O)c1ccccc1 | 3.17% (inactive)
45 | C[C@H]1COc2c(C3(N)CC3)c(F)cc3c(=O)c(C(=O)O)cn1c23 | 4.51% (inactive)
46 | CC(=O)SC[C@@H](Cc1ccccc1)C(=O)NCC(=O)OCc1ccccc1 | -1.99% [at 12.8 µM] (inactive)
47 | Cc1[nH]c(C)c(Cl)c(=O)c1Cl | -5.57% (inactive)
48 | O=C(O)CCCCC1CCSS1 (stereo not given) | 0.932% (inactive)
49 | CCN1CC(CCN2CCOCC2)C(c2ccccc2)(c2ccccc2)C1=O (stereo not given) | -17.6% (inactive)
50 | CN(C/C=C/C#CC(C)(C)C)Cc1cccc2ccccc12 | -8.25% (inactive)
